Shn3 3UTR inh – inhibitors of Schnurri-3 3'UTR reporter in osteoblasts. Clone20 osteoblast Shn3 3'UTR firefly luciferase, 24 h. actives 0.52% (n = 360,000). AID 588674. inhibition, % at 12.5 µM;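 active = mean inhibition of at least 75% with every replicate also reaching 75%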
Peg3 promoter – Peg3 promoter activity inhibition | HeLa PEG-Prom luciferase reporter, luminescence, overnight | inhibition, % at 20 µM | actives 1.7% (n = 360,000) | AID 588405;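 active = inhibition of at least 50% at 20 µM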
CF NFkB inh – blocks PAF-induced NF-kB reporter in cystic fibrosis cells | actives 0.86% (n = 360,000) | inhibition, % at 5 µM | KKLEB NF-kB-GFP reporter, GFP fluorescence overnight | AID 588850;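 active = at least 50% inhibition at 5 µM, scaled per plate between neutral and stimulator controls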;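 also: PAF is a Pseudomonas aeruginosa culture filtrate used as stimulus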
KKLEB cytotox – CF airway cell cytotoxicity counter-screen; KKLEB CF airway cells viability, ATPlite luminescence, overnight; active compounds read low; cells stimulated with P. aeruginosa culture filtrate; activity change (cytotoxicity), % at 5 µM; actives 0.36% (n = 360,000); AID 602141;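 active = corrected activity change at or below -50% at 5 µM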
HIF-2a block – blocks HIF-2a reporter activity; 786-0 RCC cells HIF-2a reporter, luciferase luminescence, overnight; inhibition, % at 18.8 µM; actives 0.72% (n = 360,000); AID 624352;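 active = inhibition of the luminescence signal of 40% or more relative to plate controls, in a single-dose primary screen at 18.75 µM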
Of the large screens only hits and unclear results are named; the others gave an inactive call. The list is not random: actives were taken first. Their share in the collection is about 2.6%.

COc1cccc(N=Nc2ccc3cccnc3c2O)c1	Shn3 3UTR inh 90
O=C(COC(=O)COc1ccccc1)NCc1ccc2c(c1)OCO2	none
C=CCOC(=O)c1[nH]c2c(c1C)C(=O)CC(c1cc(OC)c(OC)c(OC)c1)C2 (stereo not drawn)	Shn3 3UTR inh 88
COc1cccc(/C=C2\SC(=S)N(CCCC(=O)N3CCCCC3)C2=O)c1	Peg3 promoter 53, HIF-2a block 67
O=S1(=O)CCN(c2ccccc2CC(c2c[nH]c3ccccc23)c2c[nH]c3ccccc23)CC1	Peg3 promoter 57.4
CC(CN1CCN(CC(C)C(=O)c2ccccc2)CC1)C(=O)c1ccccc1 (stereo not drawn)	none
Cc1ccc(N=N/C(=C\O)C(=O)c2ccc(Cl)cc2)cc1	Peg3 promoter 75, CF NFkB inh 76, KKLEB cytotox -57
O=S(=O)(Nc1ccccc1OC(F)F)c1ccc(S(=O)(=O)N2CCCC2)cc1	none
Cc1cc(C)c(S(=O)(=O)N2CCN(C(=O)c3cc4ccccc4oc3=O)CC2)c(C)c1	none
CC(=O)N(C)c1ccc(OCC(O)Cn2c3ccc(Cl)cc3c3cc(Cl)ccc32)cc1 (stereo not drawn)	Peg3 promoter 61.3
CC1CCc2nc3ccccc3c(C(=O)OCC(=O)NC3CCS(=O)(=O)C3)c2C1 (stereo not drawn)	none
CN1CCN(C2=Cc3cc(Cl)ccc3Sc3cc(F)ccc32)CC1	Peg3 promoter 94
CC1(C)CC(=O)C(C=Nc2ccc(C(=O)c3ccccc3)cc2N=CC2=C(O)CC(C)(C)CC2=O)=C(O)C1	CF NFkB inh 52, KKLEB cytotox -59
CCOc1ccc(C(=O)C(CN2CCOCC2)c2ccccc2)cc1 (stereo not drawn)	Peg3 promoter 82.5
CCOC(=O)C1CCN(C(=O)Nc2ccc3nccnc3c2)CC1	none
COc1cc(C(CCN2CCOCC2)c2c(OC)cc(OC)c3c(C)cc(=O)oc23)cc(OC)c1OC (stereo not drawn)	none
CCC[C@@H](CN1CCC[C@H]1CN1C(N)=NC[C@@H]1Cc1ccccc1)N1C[C@@H]([C@H](C)CC)N(CCCC2CCCC2)C1=N	Shn3 3UTR inh 93
O=C(/C=C/c1cccs1)NNC(=O)c1ccccc1	none
CC(=O)c1ccc(Nc2nc(-c3sc(C)nc3C)cs2)cc1	Peg3 promoter 55
Cc1ccc(-n2c(C)cc(C(=O)COc3cccnc3[N+](=O)[O-])c2C)cc1	HIF-2a block 59
CNC(=O)c1nnsc1S(=O)c1ccc(Cl)cc1 (stereo not drawn)	Shn3 3UTR inh 97, Peg3 promoter 103, CF NFkB inh 91
CCCCCCCCN1C(=O)[C@H](CC(=O)NCCC(C)C)C[C@@]2(C(=O)OCC)CCC=C12	none (no result: Shn3 3UTR inh, Peg3 promoter, CF NFkB inh, KKLEB cytotox)
O=C(O)CSCC(=O)Nc1ccc(Cl)cc1C(F)(F)F	none
Cc1ccc(NS(=O)(=O)c2ccc(Cl)c(C(=O)Nc3ccccc3-c3nc4ccccc4[nH]3)c2)cc1C	CF NFkB inh 56
O=C1C=C(O)c2cccc(O)c2C1=O	none
NC(=O)c1cccc(-c2noc(-c3ccccc3F)n2)c1	none
Cc1ccc(-c2csc3nc(SCC(N)=O)n(Cc4ccccc4)c(=O)c23)cc1	Peg3 promoter 52.6
Fc1ccc2[nH]c3c(N4CCN(c5ccccc5)CC4)ncnc3c2c1	Shn3 3UTR inh 89, Peg3 promoter 104
O=C(NCc1ccc(F)cc1)c1cc2ccccc2o1	none
COc1ccc(S(=O)(=O)N2CCN(C)CC2c2ccccc2)cc1OC (stereo not drawn)	none
CCc1ccc(NC(=O)C2C3CCC(O3)C2C(=O)O)cc1 (stereo not drawn)	none
Cc1ccc(S(=O)(=O)Nc2ccc(Nc3nccn4c(-c5ccc6ccccc6c5)cnc34)cc2)cc1	none
COc1cccc(-c2nnc(SC(C(=O)c3c[nH]c4ccccc34)c3ccccc3)n2C)c1 (stereo not drawn)	Peg3 promoter 53
COc1ccccc1C(N)=S	none
CC(C)(CO)CNC(=O)c1ccc2nc(Cc3cccc(Cl)c3)oc2c1	none
O=C(CCCc1c[nH]c2ccccc12)NCc1cccs1	none
CC(=O)CSc1ccc(-c2nc3ccccc3[nH]2)cn1	none
O=C(Nc1cccc(O)c1)c1cc(-c2ccc3c(c2)OCO3)on1	KKLEB cytotox -70
O=c1c2ccc(Cl)cc2nc(-c2cccc(C(F)(F)F)c2)n1O	Peg3 promoter 52
O=C(CCN1C(=O)/C(=C/c2ccccc2F)SC1=S)N[C@@H](CO)Cc1ccccc1	Peg3 promoter 68
Cc1cc(-c2cccnc2)c(C#N)c(SCc2cccc(F)c2)n1	CF NFkB inh 54, KKLEB cytotox -62
O=C(Nc1ccc2c(c1)OCO2)c1ccccn1	none
